# Assay outcomes: PubChem BioAssay, National Center for Advancing Translational Sciences (NCATS)
# An excerpt weighted towards active compounds, which were near 0.9% of everything screened.
# A488 fluor: compound fluoresces in the A488 spectral region; compound autofluorescence, A488 spectral region, dye equivalency; Compound Type: qHTS ECL - MLSMR; max dye equivalency, M; hit rate 0.1% among 59,000
#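 Intrinsic compound fluorescence is measured in 100 mM Tris buffer at pH 8.0 following 15 min incubation at room temperature. Intensities at 480 nm excitation/540 nm emission are calibrated to an on-plate A488 concentration series, giving dye-equivalent concentrations.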
# Fluorescein autfl: compound autofluorescence in fluorescein spectral region. AID 593. Compound autofluorescence, 480/540 nm, fluorescein-equivalent; active compounds read high. max fluorescein-equivalent concentration, M. hit rate 0.91% among 59,000; in the data active means max fluorescein-equivalent concentration above about 10 nM; inconclusive means between about 1.1 nM and that limit
#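 Tris 100 mM pH 8.0; 15 min RT; CCD read, ex 480/em 540 nm. Output: fluorescein-equivalent concentration per compound concentration, from six-point dye series on each plate.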
# Resorufin fluor: resorufin region autofluorescence; Compound fluorescence, resorufin region 547/598 nm, buffer; active compounds read high; max dye-equivalent concentration, M; hit rate 0.04% among 59,000; AID 588
#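 Intrinsic fluorescence profiled in the resorufin window (ex 547 nm, em 598 nm) after 15 min at room temperature in pH 8.0 Tris buffer (100 mM); responses normalized against a six-point resorufin standard series as dye-equivalent concentration.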
# TexasRed autofl: compound fluoresces in the Texas Red spectral region; Compound fluorescence, Texas Red channel, 547/618 nm; active compounds read high; max dye-equivalent concentration, M; hit rate 0.06% among 59,000; AID 587; in the data active means max dye-equivalent concentration above about 10 nM; inconclusive means between about 1.1 nM and that limit
#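 Fluorescence at ex 547/em 618 nm, normalized against an on-plate Texas Red standard series to give dye-equivalent concentration per compound concentration. Buffer 100 mM Tris, pH 8.0; 15 min RT incubation before CCD imaging.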
# Rhodamine fluor: rhodamine region autofluorescence. max dye-equivalent concentration, M. hit rate 0.05% among 59,000. AID 594. Rhodamine-region fluorescence, 547/598 nm, Tris buffer; active compounds read high; in the data active means max dye-equivalent concentration above about 11 nM; inconclusive means between about 1.1 nM and that limit
#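 Intensities are converted to rhodamine-equivalent concentration using a six-point rhodamine standard on each plate. Compounds sit 15 min at room temperature in 100 mM Tris buffer, pH 8.0; read uses the 547/598 nm excitation/emission pair.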
# * hit, by the source's call; i = inactive; ? = inconclusive; ! = not confirmed by another sample. Unless noted, how the calls were made is not given here.
SMILES,A488 fluor,Fluorescein autfl,Resorufin fluor,TexasRed autofl,Rhodamine fluor
Cc1ccc(C2C3CN(C(C)C)CC=C3C(C#N)=C(N)C2(C#N)C#N)cc1 (stereo not given),?,1e-07M*,i,i,i
O=c1c2ccccc2c(/C=N/n2cnnc2)c(O)n1-c1ccccc1F,i,1.3e-08M*,i,i,i
CC(C)[C@@H]1O[C@H](/C=C\c2ccccc2)OCC1(C)C,i,?,i,i,i
CCOC(=O)N1CC=C2C(C#N)=C(N)C(C#N)(C#N)[C@H](c3ccc(OCC)c(OCC)c3)[C@H]2C1,i,i,i,i,i
COc1ccc(OC)c(C2C3CN(C(C)C)CC=C3C(C#N)=C(N)C2(C#N)C#N)c1 (stereo not given),i,3.2e-08M*,i,i,i
CC(=O)N1C(=O)N(C(C)=O)C2C1N(C(C)=O)C(=O)N2C(C)=O (stereo not given),i,i,i,i,i
Cc1cccc(C)c1NC(=O)CN1CCN(CCCC(c2ccc(F)cc2)c2ccc(F)cc2)CC1,i,1e-08M*,i,i,i
Cc1cccn2c(=O)c3cc(C#N)c(=NC(=O)c4ccncc4)n(CCCOC(C)C)c3nc12,i,1.7e-08M*,i,?,i
O=C1O[C@H](CN2CCOCC2)CN1/N=C\c1ccc([N+](=O)[O-])o1,i,?,i,i,i
Nc1nonc1C(=O)NCCN=Cc1cc(Cc2ccccc2)cc(Br)c1O,i,2e-08M*,i,i,i
N#CC1=C(N)C(C#N)(C#N)[C@H](c2ccoc2)[C@H]2CN(Cc3ccccc3)CC=C12,?,3.5e-08M*,i,?,i
N#Cc1c(/N=C/c2cccs2)sc2c1CCC2,i,?,i,i,i
Cc1ccc(C(=O)[C@@H]2[C@@H]3[C@@H](C(=O)[C@@H]4OC[C@H]3O4)[C@@H]3C=Cc4ccccc4N23)cc1,i,i,i,i,i
CN1CCc2c(sc(/N=C/c3ccco3)c2C(N)=O)C1,?,2.5e-08M*,i,i,i
CC(C)c1ccc2c(c1)CC[C@@H]1[C@@](C)(CN)CCC[C@@]21C,i,1.2e-08M*,i,i,i
CCCCOc1ccc(C2C3CN(C(=O)OCC)CC=C3C(C#N)=C(N)C2(C#N)C#N)cc1OC (stereo not given),i,?,i,i,i
O=C(c1ccccc1C(=O)N1CCN(c2ccccc2)CC1)N1CCN(c2ccccc2)CC1,i,1.5e-08M*,i,i,i
CN1CCc2c(sc(/N=C/c3cccs3)c2C(N)=O)C1,i,1.1e-08M*,i,?,i
C[C@H]1[C@H](C)CC[C@@]2(C(=O)O)CC[C@]3(C)C(=CC[C@@H]4[C@@]5(C)CC[C@H](O)C(C)(C)[C@@H]5CC[C@@]43C)[C@@H]12,i,i,i,i,i
CCNc1c2c3c(cccc3n(C)c1=O)C(=O)c1ccccc1-2,1.4e-07M*,2.5e-06M*,?,?,1.2e-08M*
O=C(Cn1cc(C(=O)COc2ccccc2)c2ccccc21)NCc1ccco1,i,1.5e-08M*,i,i,i
O=c1cc(O)cc(/C=C\c2ccc(O)c(O)c2)o1,i,?,i,i,i
O=C(Nc1ccc2c(c1)OCO2)C1CCCN(c2nc3ccccc3s2)C1 (stereo not given),i,?,?,2.6e-08M*,1.2e-08M*
CN(C)S(=O)(=O)c1ccc2c(c1)/C(=C/c1cc3c([nH]1)CCCC3)C(=O)N2,i,1.9e-08M*,i,i,i
CC(=O)O[C@H]1C(=O)[C@]2(C)[C@H]([C@H](OC(=O)c3ccccc3)[C@@]3(O)C[C@H](OC(=O)[C@@H](O)[C@@H](NC(=O)c4ccccc4)c4ccccc4)C(C)=C1C3(C)C)[C@]1(OC(C)=O)CO[C@@H]1C[C@@H]2O,i,i,i,i,i
SMILES,A488 fluor,Fluorescein autfl,Resorufin fluor,TexasRed autofl,Rhodamine fluor
CN(C)c1ccc(N/C=C/C(=O)c2ccc(F)cc2)cc1,i,2.4e-08M*,i,i,i
Cc1cccn2c(=O)c3cc(C#N)c(=NC(=O)c4ccc5c(c4)OCO5)n(CC(C)C)c3nc12,i,i,i,i,i
COc1cc(C(=O)N(CCc2ccccc2)C2CC3CCC(C2)N3C)cc(OC)c1OC (stereo not given),i,i,i,?,i
CC(=O)c1ccc(N2C(=O)C3C(C2=O)C(C(=O)c2ccc(Cl)cc2)N2CCCC32)cc1 (stereo not given),?,1.3e-07M*,i,i,i
CCNC(=O)[C@@H]1O[C@@H](n2cnc3c(NCc4ccccc4)ncnc32)[C@@H](O)[C@H]1O,i,i,i,i,i
O=C(O)CCCNc1cc(N2CCC3(CC2)OCCO3)c2noc3c2c1C(=O)c1ccccc1-3,i,1.3e-08M*,?,1e-08M*,?
COc1ccc(NC(=O)N2CCCC3(CCN(C(=O)c4ccc(OC)cc4)CC3)C2)cc1,i,2.6e-08M*,i,i,i
CC(=O)[C@]1(O)CC[C@@H]2[C@H]3C[C@@H](C)C4=CC(=O)CC[C@@]4(C)[C@H]3[C@@H](O)C[C@]21C,i,i,i,?,i
CCOC(=O)c1oc2cc(O)ccc2c(=O)c1-c1csc(C)n1,i,?,i,i,i
CSc1c(C#N)c(N)c(C#N)c2c1COC(C)(C)C2,i,?,i,i,i
c1ccc2[nH]c(CN3CCCCCC3)nc2c1,i,?,i,i,i
C=C[C@@](C)(O)CC[C@H]1[C@]2(C)CCCC(C)(C)[C@H]2CC[C@]1(C)O,i,?,i,i,i
COc1ccc(N(C)S(=O)(=O)c2ccc3c(c2)CCC(=O)N3)cc1,i,i,i,i,i
CCn1c(CSc2nnc(-c3cccnc3)n2-c2ccccc2C)nc2cc(C(=O)O)ccc21,i,?,2.2e-07M*,4.2e-07M*,2.6e-07M*
CCN1CC=C2C(C#N)=C(N)C(C#N)(C#N)C(CCc3ccccc3)C2C1 (stereo not given),?,1.3e-07M*,i,i,i
CN1Cc2sc(N)c(C#N)c2CC1(C)C,?,3.1e-08M*,i,?,?
N#Cc1c(/N=C/c2ccco2)sc2c1CCCCC2,i,i,i,i,i
O=C(/C=C\c1ccc(O)c(O)c1)OCCc1ccccc1,i,?,i,i,i
CCOC(=O)c1ccc(CC(=O)c2oc3cc(O)ccc3c2C)o1,i,2.3e-08M*,i,?,i
CCOC(=O)C1=C(CSc2nc3c(cc2C#N)CN(C)CC3)OC(N)=C(C#N)C1c1ccccc1 (stereo not given),i,3.4e-08M*,i,i,i
Cn1cc[nH]c1=S,i,2.2e-08M*,i,i,i
CCOc1ccc(/C=c2\sc3nc(-c4ccco4)nn3c2=O)cc1OCC,?,1.2e-07M*,i,i,i
O=C(O)/C=C\c1c2ccc(=O)c(O)c-2oc2c(O)c(O)ccc12,i,i,i,i,i
CCc1nnc(NC(=O)C2CCCN(c3nc4ccccc4s3)C2)s1 (stereo not given),i,?,i,i,i
